Hits are enriched below; roughly 3% of the tested compounds scored in any of these assays.
Chronic BCR inh = inhibitors of chronic active B-cell receptor signaling; ABC-DLBCL IkBa-CBG/CBR reporter, luminescence ratio, 4 h; Potency, µM (titrated, usually from 46.1 µM), most hits filed as inhibitors; 340,000 compounds, 0.05% hits; AID 493014; active = well fitted inhibition curve with a large enough effect in the signal ratio, with a control signal flat, not every such curve was filed as active; inconclusive = small, poorly fitted or top-dose-only effect, or effect the other way, or a change in a side signal; the % refers to the signal ratio
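TMD8 ABC-DLBCL cells carrying doxycycline-inducible green luciferase fused to IkappaBalpha plus unfused red luciferase were exposed to compounds (up to 46 uM) for 4 hrs at 37C. Activity came from the overlap-corrected green/red luminescence ratio.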
KCNH2 WT inh = KCNH2 (human, wildtype) channel inhibition. 340,000 compounds, 0.37% hits. activity change, % at 1.84 µM. Q12809. U2OS, BacMam KCNH2, thallium flux FluxOr; hits give low values;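 active = maximum activity change below -70%; inconclusive = maximum activity change between -70% and -50%; inactive = maximum activity change above -50%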
Target sequence (Q12809 whole entry, looked up): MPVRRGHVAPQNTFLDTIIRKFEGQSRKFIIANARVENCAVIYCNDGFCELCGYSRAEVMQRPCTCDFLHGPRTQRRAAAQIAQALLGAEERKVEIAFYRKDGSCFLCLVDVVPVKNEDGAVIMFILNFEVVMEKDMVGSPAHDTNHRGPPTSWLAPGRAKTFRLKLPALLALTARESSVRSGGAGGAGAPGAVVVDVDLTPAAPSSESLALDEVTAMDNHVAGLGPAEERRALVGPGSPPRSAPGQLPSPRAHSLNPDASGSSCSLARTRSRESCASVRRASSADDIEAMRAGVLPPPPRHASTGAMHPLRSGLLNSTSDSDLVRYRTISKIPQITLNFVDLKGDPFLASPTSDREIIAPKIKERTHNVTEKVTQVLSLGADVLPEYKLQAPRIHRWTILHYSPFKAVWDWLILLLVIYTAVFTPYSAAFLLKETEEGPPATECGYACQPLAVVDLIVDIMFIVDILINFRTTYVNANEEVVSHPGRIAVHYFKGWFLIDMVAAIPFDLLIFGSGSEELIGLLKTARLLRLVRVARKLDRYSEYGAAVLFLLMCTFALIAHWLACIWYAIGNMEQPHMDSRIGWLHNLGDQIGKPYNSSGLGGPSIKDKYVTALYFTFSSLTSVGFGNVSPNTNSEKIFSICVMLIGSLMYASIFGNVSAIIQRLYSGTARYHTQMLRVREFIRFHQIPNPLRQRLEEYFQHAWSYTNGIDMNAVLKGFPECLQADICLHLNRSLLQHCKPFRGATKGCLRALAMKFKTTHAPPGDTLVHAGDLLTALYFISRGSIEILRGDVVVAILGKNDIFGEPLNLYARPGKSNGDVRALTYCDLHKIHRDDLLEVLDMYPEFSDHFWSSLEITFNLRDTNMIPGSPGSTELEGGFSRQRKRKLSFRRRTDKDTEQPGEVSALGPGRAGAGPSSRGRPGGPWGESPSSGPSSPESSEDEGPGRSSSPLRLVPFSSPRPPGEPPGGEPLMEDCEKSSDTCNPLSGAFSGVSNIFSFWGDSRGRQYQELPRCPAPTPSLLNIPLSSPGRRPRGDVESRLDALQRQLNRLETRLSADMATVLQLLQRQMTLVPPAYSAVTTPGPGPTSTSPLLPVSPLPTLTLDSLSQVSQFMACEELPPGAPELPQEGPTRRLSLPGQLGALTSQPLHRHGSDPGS
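U2OS cells transduced with wild-type KCNH2 virus are loaded with FluxOr dye for 45 min, and thallium flux is measured in kinetic reads before and after stimulation buffer. Rate constants are normalized to DMSO controls.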
KCNH2 3.1 block = inhibitors of human KCNH2 3.1 potassium channel isoform; 340,000 compounds, 0.95% hits; activity change, % (tested at about 1.8 µM); AID 720553; U2OS KCNH2 3.1, thallium flux FluxOr; hits give low values;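 active = maximum activity change below -70%; inconclusive = maximum activity change from -70% to -50%; inactive = maximum activity change above -50%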;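 also: thallium influx rate constant from kinetic fluorescence after stimulation buffer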
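FluxOr-based Tl+ influx in U2OS cells transduced with KCNH2 3.1 virus; rate constants normalized to DMSO controls.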
ClpP mod = qHTS Assay for Activators of ClpP; Potency, µM (top dose mostly 57.5 µM); purified B. subtilis ClpP, FRET peptide cleavage, 20 min; 340,000 compounds, 1.9% hits; active = well fitted falling curve with a large enough effect; inconclusive = small, poorly fitted or top-dose-only effect; inactive = no such curve, though single readings can be large or run the other way; also: the source files actives as falling curves though it sought activators and does not explain the sign; nearly all actives have a fitted effect of over 65% in size
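ClpP 10 microg/mL final, pH 8 Tris/KCl buffer with BSA, glycerol, Tween-20; compound pinned in; FRET-FV substrate; RT 20 min; Ex320/Em430; ΔFRET vs ADEP 5.8 microM, DMSO, no enzyme.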
ALOX12 inh = ALOX12 (human) lipoxygenase inhibition; Potency, µM (highest dose often 108 µM), most hits filed as inhibitors; purified 12hLO, xylenol orange hydroperoxide absorbance; 580,000 compounds, 1.1% hits; active = well fitted inhibition curve with a large enough effect; inconclusive = small, poorly fitted or top-dose-only effect, or another doubt; inactive = no such curve, though single readings can be large or run the other way
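Purified human 12hLO (150 nM final) in 25 mM Hepes, 0.01% Triton X-100, pH 7.0 was preincubated 15 min at room temperature with compound. Then 40 uM arachidonic acid was added, 30 min. Hydroperoxide was read by Fe-XO absorbance ratio 573/405 nm.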
LDHA inh = LDHA (human) enzyme inhibition; P00338; purified LDHA, NADH/diaphorase-resazurin fluorescence; hits give low values; activity change, % (values are at about 110 or 230 µM); 480,000 compounds, 0.15% hits; AID 1347041; in the data active = activity change below about -30%; inconclusive = mostly about -25% to -30%
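Resorufin fluorescence (ex540/em590), read at 0 and 20 min after diaphorase/resazurin addition, reports the NADH left after a 5 min room-temperature reaction of 2 nM human LDH5 with 0.06 mM NADH and 0.2 mM pyruvate.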
Numbers stand for hits; ! = not active in a repeat.

How did COc1cccc(/C=C/C(=O)OCC(=O)Nc2cccc(S(=O)(=O)N3CCCCC3)c2)c1OC do in these assays?
Chronic BCR inh: inactive; KCNH2 WT inh: inactive; KCNH2 3.1 block: inactive; ClpP mod: 28µM; ALOX12 inh: inactive; LDHA inh: inactive

How did CCCCCCNC(=O)N[C@H](C(=O)NCCC[C@H]1CN2C(=NC[C@H]2C)N1CCC(c1ccccc1)c1ccccc1)C(C)O (stereo not given in full) do in these assays?
Chronic BCR inh: 18µM

Results for C=CCn1c(SCC(=O)c2ccc(O)c(O)c2)nnc1-c1cccc(C)c1 ?
Chronic BCR inh: inconclusive; KCNH2 WT inh: inactive; KCNH2 3.1 block: inactive; ClpP mod: inactive; ALOX12 inh: 8.9µM; LDHA inh: inactive

What do the screens show for `CCCN(Cc1ccc(S(=O)(=O)NC)cc1)Cc1ccccc1OC`?
ALOX12 inh: inactive

How did O=C(COC(=O)c1cc(-c2cccs2)nc2ccccc12)NCc1ccco1 do in these assays?
Chronic BCR inh: inconclusive; KCNH2 WT inh: inactive; KCNH2 3.1 block: inactive; ClpP mod: inconclusive; ALOX12 inh: inactive; LDHA inh: inactive

How did Cn1c(=O)c2nc(SCC(=O)NCc3ccccc3Cl)n(C)c2n(C)c1=O do in these assays?
ALOX12 inh: inconclusive; LDHA inh: inactive

Results for Cc1ccc(NC(=O)c2ccc(S(=O)(=O)NCC(C)O)cc2)cc1Cl (stereo not given) ?
ALOX12 inh: inconclusive; LDHA inh: inactive

Results for COc1ccc(/C=C(/C#N)C(=O)Nc2ccccc2C(=O)O)cc1OC ?
ALOX12 inh: inactive; LDHA inh: inactive

How did CSCC[C@H](NC(=O)Cc1ccccc1)c1nc2ccccc2[nH]1 do in these assays?
ALOX12 inh: inactive; LDHA inh: inactive

How did O=C(/C=C/c1ccc(O)c(O)c1)NC(=O)c1ccccc1O do in these assays?
Chronic BCR inh: inconclusive; KCNH2 WT inh: inactive; KCNH2 3.1 block: inactive; ClpP mod: inactive; ALOX12 inh: 40µM; LDHA inh: inactive

What do the screens show for `C/C(=N\O)c1ccc2c3c([nH]c2c1)CCCC3`?
Chronic BCR inh: inactive; KCNH2 WT inh: inactive; KCNH2 3.1 block: inactive; ClpP mod: 16µM; ALOX12 inh: inactive; LDHA inh: inactive

How did Cc1cc(C)cc(OCCSc2nc3ccc(NC(=O)c4ccc5c(c4)OCO5)cc3s2)c1 do in these assays?
ClpP mod: inactive; ALOX12 inh: inactive; LDHA inh: inactive

How did CCn1nc(C(=O)NCc2ccccc2F)c2ccccc2c1=O do in these assays?
ALOX12 inh: inactive; LDHA inh: inactive

Results for CCOc1ccc(-n2cc(-c3ccccc3)c3c(NC4CCCC4)ncnc32)cc1 ?
Chronic BCR inh: inactive; ClpP mod: 11µM; ALOX12 inh: inactive; LDHA inh: inactive

Results for O=c1cc2c(nn1Cc1cccc(Cl)c1)-c1ccccc1CC2 ?
Chronic BCR inh: inconclusive; KCNH2 WT inh: inactive; KCNH2 3.1 block: inactive; ClpP mod: inactive; ALOX12 inh: inactive; LDHA inh: inactive

What do the screens show for `COCCCNC(=O)CN1C(=O)c2c(c3ccccc3n2C)C1c1ccc(OC)cc1` (stereo not given)?
ClpP mod: 31.6µM; ALOX12 inh: inconclusive; LDHA inh: inactive

How did Cc1ccc(C(=O)Nc2ccc(CN3CCN(C)CC3)c(C(F)(F)F)c2)cc1C#Cc1cnc2cccnn12 do in these assays?
ALOX12 inh: 0.34µM

What do the screens show for `O=C(Nc1cccc(-c2nc3ccccc3s2)c1)[C@@H]1CCCN1C(=O)c1cccs1`?
ALOX12 inh: 40µM; LDHA inh: inactive

How did O=[N+]([O-])c1ccc(Cl)cc1CN1CCCCCC1 do in these assays?
Chronic BCR inh: inconclusive; KCNH2 WT inh: inactive; KCNH2 3.1 block: inactive; ALOX12 inh: 5.01µM; LDHA inh: inactive

Results for COc1cccc(C(=O)NCCN2CCN(c3ccccc3)CC2)c1 ?
Chronic BCR inh: inconclusive; KCNH2 WT inh: inactive; KCNH2 3.1 block: inactive; ClpP mod: inactive; ALOX12 inh: 15.8µM; LDHA inh: inactive

Results for COc1cnc(N(C)C)nc1Sc1ccc(Cl)cc1 ?
Chronic BCR inh: inactive; KCNH2 WT inh: inactive; KCNH2 3.1 block: inactive; ClpP mod: 32µM; ALOX12 inh: inactive; LDHA inh: inactive

What do the screens show for `CO/N=C\CC(=O)Nc1ccc(Cl)c(Cl)c1`?
Chronic BCR inh: inactive; KCNH2 WT inh: inactive; KCNH2 3.1 block: inactive; ALOX12 inh: 39.8µM; LDHA inh: inactive

Results for COc1ccc(-c2ccc(-c3nnn(CC(=O)N4CCOCC4)n3)cc2)cc1 ?
Chronic BCR inh: inconclusive; KCNH2 WT inh: inactive; KCNH2 3.1 block: inactive; ClpP mod: 16µM; ALOX12 inh: inactive; LDHA inh: inactive

Results for O=C(Cn1cccc1-c1nc(-c2ccc3c(c2)OCO3)no1)Nc1ccccc1 ?
ALOX12 inh: inactive

How did COc1cc(SC#N)ccc1N=Cc1c(C)[nH]n(-c2cccc3ccccc23)c1=O do in these assays?
Chronic BCR inh: inconclusive; KCNH2 WT inh: inactive; KCNH2 3.1 block: inactive; ClpP mod: 28µM; LDHA inh: inactive

What do the screens show for `Cc1ccsc1C(=O)OCC(=O)Nc1c(C)n(C)n(-c2ccccc2)c1=O`?
Chronic BCR inh: inactive; KCNH2 WT inh: inactive; KCNH2 3.1 block: inactive; ClpP mod: inactive; ALOX12 inh: inactive; LDHA inh: inactive

Results for O=C(N/N=C/C(Br)=C/c1ccccc1)C(O)c1ccccc1 (stereo not given) ?
Chronic BCR inh: inactive; KCNH2 WT inh: inactive; KCNH2 3.1 block: inactive; ALOX12 inh: inactive; LDHA inh: inactive

Results for CCCC(=O)NNc1cc(=O)c2c(=O)n(C)c(=O)n(C)c2[nH]1 ?
Chronic BCR inh: inactive; KCNH2 WT inh: inactive; KCNH2 3.1 block: inactive; ClpP mod: inactive; ALOX12 inh: 16µM; LDHA inh: inactive

Results for CNc1nc(-c2ccoc2)nc2ccccc12 ?
ALOX12 inh: 35µM

How did CCOC(=O)CSc1nnc(-c2cccs2)n1-c1ccccc1 do in these assays?
KCNH2 WT inh: inactive; KCNH2 3.1 block: inactive; ClpP mod: inactive; ALOX12 inh: inactive; LDHA inh: inactive

What do the screens show for `O=C(Cn1ccc2c(Cl)cccc21)Nc1ccc2c(c1)OCCO2`?
ALOX12 inh: inactive; LDHA inh: inactive

How did COc1ccccc1CNC(=O)Cn1ncc2c3ccccc3n(Cc3ccccc3C)c2c1=O do in these assays?
ClpP mod: inconclusive; ALOX12 inh: inactive; LDHA inh: inactive

How did Cc1cc(C)c(S(=O)(=O)Nc2ccc(-c3ccc(N4CCC(C)CC4)nn3)cc2)cc1C do in these assays?
ClpP mod: inactive; ALOX12 inh: inactive; LDHA inh: inactive

High-throughput results from PubChem.
